Compound activity as filed in PubChem BioAssay.
LmPK inh – qHTS Assay for Inhibitors of Leishmania Mexicana Pyruvate Kinase (LmPK). 0.37% of 290,000 active. purified LmPK, Kinase-Glo ATP luminescence, 1 h. Potency, µM (top dose mostly 57.5 µM), usual class: inhibitors
Target sequence (Q27686 whole entry, looked up): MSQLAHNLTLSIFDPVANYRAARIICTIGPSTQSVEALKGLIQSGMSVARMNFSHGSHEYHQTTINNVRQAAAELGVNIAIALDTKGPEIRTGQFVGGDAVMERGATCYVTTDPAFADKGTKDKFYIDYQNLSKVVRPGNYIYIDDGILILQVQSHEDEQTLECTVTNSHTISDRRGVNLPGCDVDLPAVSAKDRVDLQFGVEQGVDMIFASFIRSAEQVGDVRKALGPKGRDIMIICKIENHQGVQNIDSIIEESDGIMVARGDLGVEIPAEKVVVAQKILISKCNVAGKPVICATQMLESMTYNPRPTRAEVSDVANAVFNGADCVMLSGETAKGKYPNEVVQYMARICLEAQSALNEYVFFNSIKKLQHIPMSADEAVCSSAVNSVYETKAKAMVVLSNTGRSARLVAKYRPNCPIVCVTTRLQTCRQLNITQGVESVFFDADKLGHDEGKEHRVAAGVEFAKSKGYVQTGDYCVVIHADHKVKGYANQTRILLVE
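Purified LmPK (0.1 nM) converted ADP (0.1 mM) to ATP with PEP (0.5 mM) in imidazole buffer pH 7.2 with KCl and MgCl2, 1 h at room temperature. ATP was read by Kinase-Glo luminescence; data normalized to uninhibited and no-enzyme controls.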
NS1 inh – qHTS Assay for Inhibitors of Influenza NS1 Protein Function. Potency, µM (titrated, usually from 46.1 µM). 0.4% of 270,000 active. AID 2326, 2010; calls by dose curve; note: actives are rising curves; nearly all actives have a fitted effect of over 50% in size
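A cell-based growth assay was used: compounds that relieve NS1-induced slow growth of budding yeast raise OD600. Assay medium was yeast nitrogen base with ammonium sulphate and -URA supplement, pH 6.0, with 2% galactose.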
SARS PLpro yeast – qHTS of Yeast-based Assay for SARS-CoV PLP; Potency, µM (series often up to 32.9 µM), most hits filed as activators; S. cerevisiae expressing SARS-CoV PLpro, growth rescue; 0.19% of 330,000 active; AID 485353, 2010; calls by dose curve; note: nearly all actives have a fitted effect of over 55% in size
CHX counter – Cycloheximide Counterscreen for Small Molecule Inhibitors of Shiga Toxin. max response, %. 12% of 300,000 active. AID 2314, 2010. cell reporter, cycloheximide protein synthesis inhibition counterscreen; in the data active = max response mostly above about 13%, no sharp cut-off; inactive = mostly below about 14%; note: read at 38.3 µM for the half of the compounds with a filed dose
Shiga toxin inh – A qHTS for Small Molecule Inhibitors of Shiga Toxin. Vero cells, Shiga toxin protein synthesis inhibition reporter. inhibition, % at 38.7 µM. 9.2% of 290,000 active; in the data active = inhibition mostly above about 28%, no sharp cut-off; inactive = mostly below about 43%
TbPYK inhibitor – qHTS of Trypanosoma Brucei Inhibitors; pyruvate kinase (Trypanosoma brucei), Q57TT1; TbPYK enzyme, Kinase-Glo Plus ATP luminescence, 45 min; Potency, µM (doses to about 76.8 µM), hits mostly inhibitors; 0.12% of 410,000 active; note: nearly all actives have a fitted effect of over 50% in size
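TbPYK + substrate in 50 mM TEA pH 7.2, 100 mM KCl, 10 mM MgCl2, 0.05% BSA, 0.01% Tween-20; cpd pinned; ADP 130 uM final; 45 min RT; Kinase-Glo Plus 10 min; luminescence endpoint.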
Numbers stand for hits; i = inactive; ? = inconclusive; nt = no result shown. Many of the other results were omitted from the sample, so hits are more common in it than they were. Unless noted, calls come from the whole dose curve; as a rule, active = well fitted curve in the direction sought with a large enough effect; inconclusive = small, poorly fitted or top-dose-only effect, or another doubt; inactive = no such curve, though single readings can be large; an effect the other way counts as inactive or inconclusive.

SMILES | LmPK inh | NS1 inh | SARS PLpro yeast | CHX counter | Shiga toxin inh | TbPYK inhibitor
CCOC(=O)c1cnc2c(ccc3ccccc32)c1Nc1cccc(Cl)c1 | nt | nt | nt | nt | nt | i
Cc1cc(Cl)ccc1OCC(=O)Nc1ccncc1 | i | i | i | 27.0 | nt | i
COc1ccc(N2CCN(C(=O)CNC(=O)c3cccs3)CC2)cc1 | i | i | i | i | i | i
COC(=O)c1c(S(C)(=O)=O)nc(-c2ccccc2)[nH]c1=O | i | i | i | i | i | i
COc1ccc([C@@H]2[C@@H]3C(=O)N(C(C)(C)C)C(=O)[C@@H]3[C@]3(C)C(=O)N(c4ccc(C(F)(F)F)cc4)C(=O)N23)cc1 | i | i | i | 20.9 | 23.9 | i
C/C(=N\NC(=O)c1cccc(Br)c1)c1cccc(NC(=O)c2ccc(C)o2)c1 | i | i | i | 27.8 | 42.1 | i
Cc1ccc(NC(=O)COc2ccccc2C(=O)Nc2ccccc2)cc1Cl | i | i | i | i | i | i
O=C(/C=C/c1ccc2c(c1)OCO2)Nc1nc(-c2ccc(F)cc2)cs1 | i | i | i | i | i | nt
CN(C)c1ccc(C(=O)c2ccccc2)cc1 | i | i | i | 26 | i | i
Cc1ccc(-c2nnn(CC(=O)N(CC(=O)NCCC(C)C)c3ccc(F)cc3)n2)cc1 | nt | nt | nt | nt | nt | i
Oc1c(N=Nc2ccccn2)ccc2ccccc12 | 13µM | i | i | 36 | 79 | ?
COc1cccc2cc(-c3nnc(Nc4ccccc4C)s3)c(=O)oc12 | nt | nt | nt | nt | nt | i
COc1ccc(CCCc2nnc(SCC(=O)Nc3ccc(C)cc3C)o2)cc1 | nt | nt | nt | nt | nt | i
COc1ccc2cc(C#N)c(N3CCOCC3)nc2c1 | i | i | i | i | i | i
N#Cc1c(NC(=O)c2ccccc2)sc2c1CCCCC2 | i | i | i | 48 | 55 | i
CC(C)(C)c1ccc(C(=O)NCC(=O)NCc2ccccn2)cc1 | nt | nt | i | nt | nt | i
Cc1ccc(CNC(=O)C2COc3ccccc3C2)cc1 (configuration not stated) | nt | nt | nt | nt | nt | i
O=C(NC(=S)NCCC1=CCCCC1)c1cccnc1 | i | i | i | 14.1 | 40.2 | i
O=C(Nc1ccc2c(c1)OCCO2)c1ccc(S(=O)(=O)N2CCCCC2)cc1 | i | i | i | 33 | i | i
COCC1CCCCN1Cc1cn[nH]c1-c1ccc2cc(OC)ccc2c1 (configuration not stated) | i | i | i | 19.3 | 31.6 | i
CC(=O)Nc1ccc(NC(=O)c2ccccc2N(C)S(=O)(=O)c2ccccc2)cc1 | i | i | i | i | nt | i
COCC(C)n1c(C)cc(C(=O)COC(=O)c2c(NC(C)=O)sc(C)c2C)c1C (configuration not stated) | i | i | i | i | i | i
Cc1csc(NC(=O)C2CCCC2)n1 | i | i | i | 28 | i | i
CN(C)S(=O)(=O)c1cccc(-c2nnc(SCC(=O)NCCCCCC(=O)O)n2-c2ccc(F)cc2)c1 | i | nt | i | i | 31.9 | ?
Clc1ccccc1Cn1nnc2c(Nc3ccccc3)ncnc21 | i | i | i | 15.6 | i | i
SMILES | LmPK inh | NS1 inh | SARS PLpro yeast | CHX counter | Shiga toxin inh | TbPYK inhibitor
CCCCN(CCCNC(=O)c1cc(Nc2ccc(OC)c(OC)c2)nc2ccccc12)Cc1ccccc1 | nt | nt | nt | nt | nt | i
CC1CCCC(C)N1C(=O)C1CC(c2ccc(F)cc2)=NO1 (configuration not stated) | i | i | i | 20 | 48 | i
COc1ccc(NC(=O)Cn2c(=O)oc3ccccc32)cc1 | i | i | i | i | i | i
COc1ccc2cc(-c3[nH]ncc3CN3CCCN(c4ccccc4)CC3)ccc2c1 | i | i | i | 16.4 | i | i
COc1ccccc1Cc1c(-c2cccc(Br)c2)nc2ccc(Cl)cn12 | nt | nt | nt | nt | nt | i
O=C(NCCCCNC(=O)c1ccccc1Cl)c1ccccc1Cl | i | i | i | i | i | i
Cc1cccc2sc(NC(=O)c3cccc(S(=O)(=O)N4CCc5ccccc54)c3)nc12 | i | i | i | i | i | i
O=C(CCS(=O)(=O)c1ccccc1)N1CCOCC1 | i | nt | i | 31 | i | i
CCc1cc(-c2oncc2-c2ccc(OC)cc2)c(O)cc1OC | nt | nt | nt | i | i | nt
O=C(c1cccs1)N1CCN(c2nc3c(F)cc(F)cc3s2)CC1 | nt | nt | i | nt | nt | i
O=C(CSc1ncc(CO)n1Cc1ccccc1)Nc1ccc(C(F)(F)F)cc1 | nt | nt | nt | nt | nt | i
Cc1cccc(-n2c(-c3csc(C)c3C)n[nH]c2=S)c1 | 11.2µM | i | ? | i | i | ?
COc1ccc(NC(=O)C2CCCN(c3ncccn3)C2)cc1 (configuration not stated) | i | i | i | 30 | 92 | i
Clc1ccc(Nc2ccc(Cl)nn2)cc1 | i | i | i | i | 48 | i
CCC1SC(C)C/C(=N/NC(N)=O)C1C (configuration not stated) | i | i | i | 35.4 | i | i
